This is an account of results in the supplement of paper PMC10338343.

± gives the standard deviation. The full ranking holds about 5,500 sequences; the median of “pre-steady-state target cleavage rate” is about 0.1, and the highest 2% start at about 0.64. For the sample, the highest values were picked, then their nearest neighbours and some sequences at random.

In this assay the test system is MIWI (PIWIL1) piRISC loaded with piRNA #2 (30 nt). The assay is described as follows: pre-steady-state target cleavage rate (min^-1); MIWI and MILI are mouse PIWI proteins and EfPiwi is from a freshwater sponge; tags in brackets are library labels; higher = faster piRNA-guided slicing of the target. The conditions noted are these: guide: piRNA #2 5'p-UUAGGUAACCCAGUAGAUCCAGAGGAAUUC; auxiliary factor: 500 nM mouse GTSF1. As for the experimental part:
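Cleave-'n-Seq: a library of target RNAs (target site embedded in constant flanks, ACAGCATTCCGCGTTAGTGATATCCG... 5' flank; DNA-blocked outside the site) at 0.1 nM was incubated with 1 nM active mouse MILI or MIWI piRISC (synthetic 5'-monophosphorylated piRNA guide) with or without 500 nM mouse GTSF1 at 33 °C for 1 min to 16 h. Uncleaved targets were sequenced and normalised to non-target controls, and the pooled three trials were fitted to a burst-and-steady-state model to give the pre-steady-state cleavage rate (min^-1; k3 is constrained to at most 1e-4). Sequence is the target site only; target names encode pairing extent (gX:gY) and contiguous / 1-mismatch / 2-mismatch / bulge geometry. Fits with R² ≤ 0 are excluded.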
CAAUUCCUCUGGCUCUACUGGGUUACCUAA: the “pre-steady-state target cleavage rate” value was found to be 0.66 ± 0.04.
For GAUUUCCUCAGGAUCUACUGGGUUACCUAA the value was 0.459 ± 0.046.
On to CAAUUCCUCUGGAACUACUCGGUUACCUAA, for which the “pre-steady-state target cleavage rate” value was found to be 0.157 ± 0.022.
For CUUAAGGACUGGAUCUACAGCGUUACCUAA the value was 0.00714 ± 0.0051.
For CAAUUCCUCUGGAUCUACUGGGUUACAUAA the value was 0.739 ± 0.053; for CUUAAGGUCUGGAUCUACUCGGUUACCUAA, 0.0416 ± 0.02; for GAAUUCCUCUCGAUCUACUGGGUUACGUAA, 0.581 ± 0.067.
The same measure for CAAUUCCUCUGGUUCUACUGGGAUACCUAA: 0.145 ± 0.038.
With CUUAUCCUGACGAUCUACUGGGUUACCUAA, the “pre-steady-state target cleavage rate” value was found to be 0.0767 ± 0.014.
In the case of CUUUUCCUCUGGAUCUACUGGGUAACCAAA, the “pre-steady-state target cleavage rate” value is 0.13 ± 0.034.
The same measure for CUUAUCCUCUGGAUCUACUCCGUUACCUAA: 0.021 ± 0.009; for CUUAAGGUCUGGAUCUACUGGGUUACAUAA: 0.606 ± 0.054; for CAAUUCCACUGGUUCUACUGGGUUACCUAA: 0.593 ± 0.041.
With GAAUUCGUCUGGAUCUACUGGGUUAGCUAA, the “pre-steady-state target cleavage rate” value was determined as 0.293 ± 0.068.
For CUUUUCCUCUCGAUCAACUGGGUUACCUAA the value was 0.553 ± 0.039; for CAAAUCCUCUGGUUCUACUGGGUUACCUAA, 0.79 ± 0.044; for GAAUACCUCUGGUUCUACUGGGUUACCUAA, 0.59 ± 0.052.
For CAAUUCCUCUGCAUCUACUGGGUUACCUAA the value was 0.57 ± 0.049.
The same measure for CUUAAGGACAGGUUCUACUGGGUUACCUAA: 0.0257 ± 0.017; for GAAUUCCUCUGGCUCUACUGGGUUACCUAA: 0.586 ± 0.038.
As for CUAUUCCUCUGGAUCUACUGGGUUAGCCUAA, the “pre-steady-state target cleavage rate” value came out at 0.51 ± 0.063.
The same measure for CUUAACCUCUCGAUCUACUGGGUUACGUAA: 0.551 ± 0.037; for CUUAUCCUCUGGAUGCUACUGGGUUACCUAA: 0.277 ± 0.034.
For CAAUUCCUCUGGAUCUACUGGGUAACCUAA the value was 0.263 ± 0.049.
Regarding CUUAACCCUGGAUCUACUGGGUUACCUAA, the “pre-steady-state target cleavage rate” value is 0.326 ± 0.033.
On to CUAUUCCUCUGCAUCUACUGGGUUACCUAA, for which the “pre-steady-state target cleavage rate” value was found to be 0.463 ± 0.04.
The same measure for CUAUUCCUCUAGAUCUACUGGGUUACCUAA: 0.67 ± 0.042.
Turning to CUAUUCCACUGGAUCUACUGGGUUACGUAA, the “pre-steady-state target cleavage rate” value was found to be 0.481 ± 0.066.
For CUAUUCCUCUGGAUAUACUGGGUUACCUAA the value was 0.772 ± 0.057; for CUUAUCCUCUGGAUCUACAGGGUUUCCUAA, 0.119 ± 0.02.
For GAAUUCCUCUGGAUCUACUGCGUUACCUAA the value was 0.469 ± 0.056; for GAAUUCCUCUGGAACUACUGGGUUACCAAA, 0.233 ± 0.056; for CUUAAGGAGUGGUUCUACUGGGUUACCUUA, 0.0165 ± 0.004.
The same measure for CUUAAGGACAGCAUCUACUGGGUUACCUAA: 0.00648 ± 0.0035; for CUAUUCCUCUCGAUCUUCUGGGUUACCUAA: 0.803 ± 0.07; for GAAUUCCUCUGGAACUACUGGGUUUCCUAA: 0.646 ± 0.21.
For CUAUUCCUCUGCAUCUACUGCGUUACCUAA, the “pre-steady-state target cleavage rate” value is 0.654 ± 0.047.
With CUAUUCCUCUGGAAGUACUGGGUUACCUAA, the “pre-steady-state target cleavage rate” value stood at 0.631 ± 0.046.
For CUUAACCUCUGGAUCUACUGGGUUACUAA the value was 0.116 ± 0.018; for CUUAAGGAGUGGAUCUACUGGGUUACCAUA, 0.0428 ± 0.015.
The same measure for GAAUACCUCUGGAUCUACUGGGUUACGUAA: 0.609 ± 0.038; for CAAUUCCUCUGGAUCUACUGCGUUACCUAA: 0.593 ± 0.069; for GAAUUCCUCUGCUUCUACUGGGUUACCUAA: 0.48 ± 0.04.
The same measure for GAAUUCCUCUCGAUCUACUGGGUUUCCUAA: 0.524 ± 0.06; for GAAUUCCACUGGAUCUACUGGGUUACGUAA: 0.803 ± 0.043.
Regarding CAAUUCCUCUCGAUCUUCUGGGUUACCUAA, the “pre-steady-state target cleavage rate” value worked out at 0.737 ± 0.059.
For CUUAAGCUCUGGAUCUACUGGGUUACCUCAA the value was 0.0988 ± 0.015; for CAAUUCCUCUAGGAUCUACUGGGUUACCUAA, 0.434 ± 0.048.
CUUAAGCUGUGGAUCUACUGGGUUUCCUAA: the “pre-steady-state target cleavage rate” value worked out at 0.0403 ± 0.019.
The same measure for GUAUUCCUCUGGUUCUACUGGGUUACCUAA: 0.0955 ± 0.034.
The same measure for CAAUUCCUCUGGAUUACUGGGUUACCUAA: 0.692 ± 0.054.
For CUUAAGGACUCGAUCUACUGGGUUAGCUAA the value was 0.00705 ± 0.0047.
As for GAAUUCCUCUGGAUGUACAGGGUUACCUAA, the “pre-steady-state target cleavage rate” value came out at 0.413 ± 0.029.
The same measure for CAAUUGCUCUGGAUCUACUGGGUUACGUAA: 0.536 ± 0.067.
In the case of GAAUUCCUCUGGAUCUACUGGGAUACCAAA, the “pre-steady-state target cleavage rate” value worked out at 0.192 ± 0.06.
Regarding CAAUUCCUCUCGAUCUACUGCGUUACCUAA, the “pre-steady-state target cleavage rate” value was 0.907 ± 0.084.
The same measure for CUUAAGGAGUGGAACUACUGGGUUACCUAA: 0.0357 ± 0.024; for CUUAACCUCUGGUUCUACUGCGUUACCUAA: 0.754 ± 0.077; for CAAUUCCUCUGGAUCUACUGGGUUAGCCUAA: 0.651 ± 0.079.
For CUAUUCCUCUCGUUCUACUGGGUUACCUAA the value was 0.75 ± 0.077; for CUAUUCCACUGGAUCUACUGGGUUUCCUAA, 0.448 ± 0.066.
For GAAAUCCUCUGGUUCUACUGGGUUACCUAA the value was 0.624 ± 0.05; for CAAUUCCUCUGGAUCUACUGAGGUUACCUAA, 0.00648 ± 0.0048.
CUAUUCCUCUCGAUGUACUGGGUUACCUAA: the “pre-steady-state target cleavage rate” value was 0.636 ± 0.045.
As for GAAUUCCUCUGGCAUCUACUGGGUUACCUAA, the “pre-steady-state target cleavage rate” value amounted to 0.667 ± 0.17.
Regarding CAAUUCCACUGGAUCUACUGCGUUACCUAA, the “pre-steady-state target cleavage rate” value worked out at 0.468 ± 0.067.
The same measure for CUUAAGGAGAGGUUCUACUGGGUUUCCUAA: 0.00421 ± 0.0042; for CUUAAGGUCUGGAUGUACUGGCUUACCUAA: 0.0442 ± 0.028; for CUAUUCCUCUGGAUCUACUGGGUUACGUUA: 0.401 ± 0.055.
For CAAUUCCUCAGGAUCUUCUGGGUUACCUAA the value was 0.485 ± 0.058; for CUUAAGGUCAGGAUCUACUGGGUAACCUAA, 0.00869 ± 0.0069; for GAAUUCCUCUGGAUCUACUGAGGUUACCUAA, 0.00556 ± 0.0037.
Turning to GAAUUCCUCUCGAUCUACUGGGUUACCAAA, the “pre-steady-state target cleavage rate” value came out at 0.564 ± 0.067.
On to CUUAAGGUCUGGAUCUUCUGGGUAACCUAA, for which the “pre-steady-state target cleavage rate” value worked out at 0.0193 ± 0.011.
As for CUUAUCCUCUCGAUGUACUGGGUUACCUAA, the “pre-steady-state target cleavage rate” value turned out to be 0.498 ± 0.03.
Turning to CUUAUCCUGUGGAUCUACUGGGUUACCAAA, the “pre-steady-state target cleavage rate” value came to 0.166 ± 0.038.
The same measure for CUAAUCCUCUCGAUCUACUGGGUUACCUAA: 0.631 ± 0.042; for CUUAAGGUCUGGAUCUACUGGGUUUGCUAA: 0.0859 ± 0.018.
Take CAAUUCCUCAGGAUCUACUGGGUAACCUAA: the “pre-steady-state target cleavage rate” value was determined as 0.336 ± 0.056.
The same measure for CUUUUCCUCUCGAUCUACUGCGUUACCUAA: 0.845 ± 0.072; for CUAUUCCUCUGGAUCAACUGGGUUACCUAA: 0.44 ± 0.051.
For CUUAACCACUGGAACUACUGGGUUACCUAA the value was 0.292 ± 0.025; for CUAUUCCUCUGGUUCUACUGGGUUACGUAA, 0.629 ± 0.059.
The same measure for CUUAUCCUCUCGAUCUACUGGGUUACCUAA: 0.561 ± 0.04; for CUUAAGGUCUGGAUCUUCUGGGAUACCUAA: 0.0453 ± 0.017; for CUAUUCCUCUGGCUCUACUGGGUUACCUAA: 0.612 ± 0.042.
With CUUUUCCUCUUGGAUCUACUGGGUUACCUAA, the “pre-steady-state target cleavage rate” value amounted to 0.346 ± 0.033.
For CUUAAGGAGACCUUCUACUGGGUUACGUAA the value was 0.00451 ± 0.0027.
The same measure for CUAUUCCUCUGGAUCUACUGGUGUUACCUAA: 0.00505 ± 0.0032; for CAAUUCCUCUGGAUCUACUGGGUUACCAUAA: 0.588 ± 0.078; for CUUAACCUCUGGAUCUACUGGGUAAGCUAA: 0.05 ± 0.0099.
The same measure for CUUAAGGAGACCUUCUACAGCGUUACCUAA: 0.00566 ± 0.0029; for GAAUUCCUCUGCAUCUACUGGGUUACCUAA: 0.421 ± 0.051.
